This note sets out measurements from the supplement of paper PMC3414501.

Structures can show the parent of a compound that is named as a salt. Values without a mark were called inactive.

For assay [1], the system named is S. cerevisiae SK1 pCDA2-eGFP (USY613), sporulating. The experiment in a line: CDA2-GFP sporulation assay sensitivity score (z-score vs DMSO controls); higher = stronger inhibition of sporulation, active = hit call of the paper.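 Also: active if sensitivity score above 5.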
Assay [2] relates to S. cerevisiae AD1-9 (efflux-pump deficient), vegetative growth in YPD. The experiment in a line: growth sensitivity score (doubling time z-score vs DMSO controls); higher = slower growth, strongly negative scores also mark growth inhibition (complete suppression), active = hit call of the paper. The procedure, abridged:
(§1)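 Optical density of Saccharomyces cerevisiae cultures in microtiter plates was followed every 15 min for 24 hours after seeding at an OD600 of 0.065. Eight solvent-only wells were run per experiment. Growth sensitivity scores were found by subtracting the solvent-only mean from the compound mean and dividing by the solvent-only standard deviation.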

In assay [3] the test system is S. cerevisiae BY4741 (wild-type), vegetative growth in YPD. The description is as above. The procedure, abridged: as §1

Consider `COC(=O)C1=C(C)NC(C)=C(C(=O)OC)C1c1ccccc1[N+](=O)[O-]` [Nifedipine] (stock concentration (mM, diluted 1:100): 10.7), for which the “CDA2-GFP sporulation assay sensitivity score” value in assay [1] is 3.14. Further, the values for the growth sensitivity score in assay [2] and in assay [3] were 60 (active) and 4.28 (active), respectively.

Consider `CCOC(=O)N1CCC(=C2c3ccc(Cl)cc3CCc3cccnc32)CC1` [Loratadine] (stock concentration (mM, diluted 1:100): 10), for which the “CDA2-GFP sporulation assay sensitivity score” value in assay [1] was 3.83. Also, the growth sensitivity score in assay [3] is 335 (active).

With `O=C1c2cccc3c2[C@H](CCC3)CN1[C@@H]1CN2CCC1CC2` [Palonosetron hydrochloride] (stock concentration (mM, diluted 1:100): 10), in assay [1], the “CDA2-GFP sporulation assay sensitivity score” value was 8.71. Moreover, the results for the growth sensitivity score in assay [2] and in assay [3] were 2.17 (active) and -1.82, respectively.

As to `CC(C)C[C@H](NC(=O)[C@@H](COC(C)(C)C)NC(=O)[C@H](Cc1ccc(O)cc1)NC(=O)[C@H](CO)NC(=O)[C@H](Cc1c[nH]c2ccccc12)NC(=O)[C@H](Cc1cnc[nH]1)NC(=O)[C@@H]1CCC(=O)N1)C(=O)N[C@@H](CCCNC(=N)N)C(=O)N1CCC[C@H]1C(=O)NNC(N)=O` [Goserelin acetate] (stock concentration (mM, diluted 1:100): 9.6), the “CDA2-GFP sporulation assay sensitivity score” value in assay [1] is 0.53. The values for the growth sensitivity score in assay [2] and in assay [3] were 0.11 and -0.77, respectively.

For the compound `C[C@H]1COc2c(N3CCN(C)CC3)c(F)cc3c(=O)c(C(=O)O)cn1c23` [Levofloxacin] (stock concentration (mM, diluted 1:100): 10), in assay [1], the “CDA2-GFP sporulation assay sensitivity score” value was -0.01. Further, in assay [3], the growth sensitivity score was -0.66.

Consider `CCOC(=O)C1=C(COCCN)NC(C)=C(C(=O)OC)C1c1ccccc1Cl` (centres undefined) [Amlodipine base] (stock concentration (mM, diluted 1:100): 13.9), for which the “CDA2-GFP sporulation assay sensitivity score” value in assay [1] was 5.4 (active). For the same compound, the growth sensitivity score in assay [3] was 14.2 (active).

As to `Cc1ccc(O)c([C@H](CCN(C(C)C)C(C)C)c2ccccc2)c1` [Tolterodine tartrate] (stock concentration (mM, diluted 1:100): 6.9), the “CDA2-GFP sporulation assay sensitivity score” value in assay [1] was 1.84. For the same compound, the results for the growth sensitivity score in assay [2] and in assay [3] were 2.36 (active) and 0.36, respectively.

Consider `CC(C)(C#N)c1cc(Cn2cncn2)cc(C(C)(C)C#N)c1` [Anastrozole] (stock concentration (mM, diluted 1:100): 10), for which the “CDA2-GFP sporulation assay sensitivity score” value in assay [1] is 3.64. Moreover, the growth sensitivity score in assay [2] was -1.94; in assay [3] it was -0.82.

As for `O=C1N(c2ccccc2)c2ccccc2C1(Cc1ccncc1)Cc1ccncc1` (stock concentration (mM, diluted 1:100): 10), the “CDA2-GFP sporulation assay sensitivity score” value in assay [1] was 0.26. Moreover, the growth sensitivity score in assay [2] is 8.78 (active); in assay [3], 1.8.

In the case of `COc1c(N2C[C@@H]3CCCN[C@@H]3C2)c(F)cc2c(=O)c(C(=O)O)cn(C3CC3)c12` [Moxifloxacin hydrochloride] (stock concentration (mM, diluted 1:100): 9.2), the “CDA2-GFP sporulation assay sensitivity score” value in assay [1] was 2.59. Besides, the values for the growth sensitivity score in assay [2] and in assay [3] were 22.4 (active) and 0.08, respectively.

On to `CCN1CC(CCN2CCOCC2)C(c2ccccc2)(c2ccccc2)C1=O` (centres undefined) [Doxapram hydrochloride] (stock concentration (mM, diluted 1:100): 10.4), for which, in assay [1], the “CDA2-GFP sporulation assay sensitivity score” value is -0.58. Moreover, the growth sensitivity score is -0.91 in assay [2] and -0.29 in assay [3].

In the case of `O=C1c2c(O)cc(O)cc2OC(c2ccc(O)c(O)c2)C1O` (centres undefined) [Taxifolin] (stock concentration (mM, diluted 1:100): 10), in assay [1], the “CDA2-GFP sporulation assay sensitivity score” value was -0.07. The growth sensitivity score is -0.46 in assay [2] and -0.85 in assay [3].

Consider `COc1ccc(CCN(C)CCCC(C#N)(c2ccc(OC)c(OC)c2)C(C)C)cc1OC` (centres undefined) (stock concentration (mM, diluted 1:100): 10), for which the “CDA2-GFP sporulation assay sensitivity score” value in assay [1] was 2.38. For the same compound, the growth sensitivity score in assay [3] was 0.01.

For `CC(C)C[C@H](NC(=O)[C@@H](O)[C@H](N)Cc1ccccc1)C(=O)O` [Bestatin] (stock concentration (mM, diluted 1:100): 10), the “CDA2-GFP sporulation assay sensitivity score” value in assay [1] is -0.06. In addition, the growth sensitivity score was -1.24 in assay [2] and -1.14 in assay [3].

As to `O=C(O)/C=C/c1ccc(Cn2ccnc2)cc1` [Ozagrel hydrochloride] (stock concentration (mM, diluted 1:100): 8.6), the “CDA2-GFP sporulation assay sensitivity score” value in assay [1] is 0.27. For the same compound, the growth sensitivity score was 0.64 in assay [2] and 2.72 (active) in assay [3].

For the compound `CC(c1cc2ccccc2s1)N(O)C(N)=O` (centres undefined) [Zileuton] (stock concentration (mM, diluted 1:100): 10), in assay [1], the “CDA2-GFP sporulation assay sensitivity score” value was -0.22. For the same compound, the figures for the growth sensitivity score in assay [2] and in assay [3] were 0.45 and -0.81, respectively.
